The values that follow come from PubChem BioAssay.

Assay [1] can be described thus: compounds altering viability of human ES cells (AID 493140; call rule not given here;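 also: cells exposed to compounds for four days before counting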). To be noted: human embryonic stem cell survival screen; stronger effect = higher value.
Assay [2] relates to Neuropilin-2 / VEGF-C interaction (human). Briefly: small molecules blocking Neuropilin-2/VEGF-C interaction – biochemical, microplate binding format, z-score (AID 743281; call rule not given here). Conditions: microplate NRP2/VEGF-C binding assay; stronger effect = lower value.
Assay [3] can be described thus: modulation of C. elegans fzo-1 (AID 1259413; call rule not given here;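 also: fzo-1 mutant C. elegans worms in liquid wells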). Conditions: C. elegans fzo-1 modulator screen, mean read-out; stronger effect = higher value.
A short description of assay [4]: galactose survival enhancers in mitochondrial complex I cybrids – cell-based, galactose medium, ATP luminescence, primary screen (AID 1645843;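 active = z-score of at least 1.8 in each of two replicates, scored against plate mean and spread of sample wells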;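 also: positive z means more ATP and so rescue of galactose-driven cybrid death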). Conditions: complex I mutant cybrid cells, 72 h, stronger effect = higher value.
For assay [5], the system named is F380Y/beta1. Briefly: BK channel mutant inhibitors and activators – cell-based, U2OS BacMam, thallium flux, beta subunits, selectivity assay, profiling panel (AID 1259406).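 Also: initial slope of Thallos dye fluorescence rise after thallium is added; log ratio against the mean of 0.3% DMSO vehicle wells on the same plate.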 To be noted: U2OS BacMam BK variants, at 30 µM.
Assay [6] deals with F380Y/beta2Delta. The description is as above. To be noted: U2OS BacMam BK variants, at 30 µM.
Assay [7] concerns F380Y/beta4. The assay is described as above. To be noted: U2OS BacMam BK variants, at 30 µM.
The target in assay [8] is Calcium-activated potassium channel subunit alpha-1 (Homo sapiens) + Leucine-rich repeat-containing protein 26 (Homo sapiens) (UniProt Q12791+Q2I0M4). The description is as above. To be noted: U2OS BacMam BK variants, F380Y/Slo1WT/gamma1, at 30 µM.
Calcium-activated potassium channel subunit alpha-1 (Homo sapiens) + Leucine-rich repeat-containing protein 26 (Homo sapiens), sequence (Q2I0M4 whole entry, looked up, one chain of several): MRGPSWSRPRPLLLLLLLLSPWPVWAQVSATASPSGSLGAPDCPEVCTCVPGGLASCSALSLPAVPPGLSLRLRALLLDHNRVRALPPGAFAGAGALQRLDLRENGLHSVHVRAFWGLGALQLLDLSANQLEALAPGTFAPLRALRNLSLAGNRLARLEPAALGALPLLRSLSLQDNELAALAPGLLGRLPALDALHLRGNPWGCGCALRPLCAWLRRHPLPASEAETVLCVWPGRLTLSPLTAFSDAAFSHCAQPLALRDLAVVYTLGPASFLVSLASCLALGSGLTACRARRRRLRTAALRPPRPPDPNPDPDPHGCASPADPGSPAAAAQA
In assay [9] the test system is R275C. The description is as above. To be noted: U2OS BacMam BK variants, at 30 µM.
Assay [10] has as its system R275C/beta1. The description is as above. To be noted: U2OS BacMam BK variants, at 30 µM.
Assay [11] deals with R275C/beta2Delta. Described as above. To be noted: U2OS BacMam BK variants, at 30 µM.
In assay [12] the test system is R275C/beta4. Described as above. To be noted: U2OS BacMam BK variants, at 30 µM.
The subject of assay [13] is R275C/Slo1WT/beta2. Described as above. To be noted: U2OS BacMam BK variants, at 30 µM.
Assay [14] in a line: blockers of polyQ-driven CASP3 activation – cell-based (AID 1583). Conditions: polyglutamine-induced caspase-3 activation, cell assay; stronger effect = higher value;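 tested at 10 µM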.
Assay [15] can be described thus: yeast 75Q aggregation reduction – 75Q-TubU reporter (AID 1593). To be noted: Yeast 75Q polyglutamine aggregation reporter.
Assay [16] is described as follows: restoration of touch response, mutant HTT neurons – whole organism, C. elegans mechanosensory neurons, N-terminal huntingtin (AID 1599). To be noted: C. elegans polyQ-huntingtin mechanosensory neurons, stronger effect = higher value.
The nature of assay [17]: blockers of cytochrome c efflux from mitochondria – biochemical, purified mitochondria (AID 1603).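 Also: mouse liver mitochondria challenged with calcium chloride; signal normalized to the plate average as 100%.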 To be noted: stronger effect = lower value.
A short description of assay [18]: polyglutamine aggregate formation blockers (AID 1604). Conditions: polyglutamine-induced protein aggregation inhibition assay; stronger effect = higher value; tested at 2.5 µM.
A short description of assay [19]: glutamate transport activators, MN-1 cells, MN-1 cell line (AID 1612).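 Also: tested at 1 µM final; 0% = mean of DMSO vehicle wells on each plate; positive means more glutamate uptake than control and negative means less.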 To be noted: MN-1 motor neuron cells, stronger effect = higher value.
Assay [20] can be described thus: 75Q-TubH aggregate inhibition, S. cerevisiae, yeast (AID 1616). To be noted: S. cerevisiae 75Q-TubH polyglutamine aggregation suppression; stronger effect = higher value.

“And” between values parts separate entries of the source, which are not always exact repeats. Equal values may be shown once. For some assays here: Measured potencies and affinities stand elsewhere. The source made the active and inactive calls.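 The calls were made as follows, unless noted: active = thallium flux through the channel raised or lowered by more than 3 SD from vehicle-only wells, actives on both sides; inactive = the rest.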

`C[C@]12CCC(=O)C=C1CC[C@@H]1[C@@H]2C(=O)C[C@@]2(C)[C@H]1CC[C@]2(O)C(=O)CO`: the survival in assay [1] is 29.6 (inactive). Also, the z-score in assay [2] was 0.291 (inactive); in [4], 0.195 (inactive). Further, in assay [3], the mean signal is 220 (inactive). The log fold change Tl+ flux in assay [5] is -0.034 (inactive); in assay [6], 0.0238 (inactive); in assay [7], -0.00179 (inactive); in [8] it was 0.0148 (inactive); in assay [9], -0.0438 (inactive); in [10], -0.0165 (inactive). For the same compound, the log fold change Tl+ flux in assay [11] is -0.0316 (inactive); in assay [12] it was 0.0193 (inactive); in [13] it was 0.0155 (inactive).

With `Cc1cccc(Nc2ccncc2S(=O)(=O)NC(=O)NC(C)C)c1`, the survival in assay [1] is 8.33 (inactive). The z-score in [2] was 0.676 (inactive); in assay [4] it was 1.21 (inactive). Moreover, in [3], the mean signal was 241 (inactive). For the same compound, the log fold change Tl+ flux in assay [5] is 0.0627 (inactive); in assay [6], -0.0041 (inactive); in assay [7], -0.0278 (inactive); in assay [8], -0.0447 (inactive); in assay [9], -0.147 (active); in assay [10], 0.0246 (inactive). In addition, the log fold change Tl+ flux in assay [11] is 0.0124 (inactive); in [12] it was 0.029 (inactive); in [13], 0.0277 (inactive).

The term inhibition denotes the relative decrease from the control value, in per cent. As to `CN[C@@H]1[C@H](O)[C@H](NC)[C@H]2O[C@@]3(O)C(=O)C[C@@H](C)O[C@H]3O[C@@H]2[C@H]1O`, in assay [14], the inhibition was found to be 16.9%. Moreover, the score in assay [15] worked out at 1.49. The same compound returned a rescue above control in assay [16] of 0.75. The cytochrome c release ratio in assay [17] amounted to 0.85. In assay [18], this compound returned an inhibition of aggregation of 14.3%. For the same compound, the glutamate uptake change in assay [19] is -0.34%. The same compound returned an aggregation suppression score in assay [20] of 1.46. Besides, the survival in [1] is 3.25 (inactive). Besides, the z-score in assay [4] was 0.84 (inactive) and 1 (inactive). Further, the log fold change Tl+ flux was 0.00447 (inactive) in [5]; -0.0192 (inactive) in assay [6]; 0.0229 (inactive) in [7]; 0.021 (inactive) in assay [8]; 0.108 (active) in [9]; 0.0857 (inactive) in assay [10]. The log fold change Tl+ flux in assay [11] was -0.00159 (inactive); in [12], 0.0437 (inactive); in assay [13], -0.0137 (inactive).

Regarding `Cn1c(=O)c2[nH]cnc2n(C)c1=O`, in assay [14], the inhibition worked out at 9.69%. Moreover, the score in assay [15] came out at 1.11. The same compound yielded a rescue above control in [16] of 1.91. Further, the cytochrome c release ratio in assay [17] was determined as 0.95. Also, the inhibition of aggregation in assay [18] amounted to 68.2%. In addition, the glutamate uptake change in [19] was -19.2%. This compound showed an aggregation suppression score in assay [20] of 0.779. For the same compound, in assay [1], the survival was 4.08 (inactive) and 2.17 (inactive). Besides, the mean signal in assay [3] is 256 (inactive). Also, the z-score in assay [4] is 0.425 (inactive) and 0.475 (inactive) and 0.2 (inactive). The log fold change Tl+ flux is 0.00494 (inactive) in assay [5]; -0.0514 (inactive) in [6]; -0.00644 (inactive) in assay [7]; -0.0341 (inactive) in [8]; 0.000907 (inactive) in assay [9]; 0.0503 (inactive) in assay [10]. Moreover, the log fold change Tl+ flux was -0.00245 (inactive) in assay [11], 0.0294 (inactive) in [12] and 0.0554 (inactive) in assay [13].

Regarding `CN(C)CC/C=C1\c2ccccc2COc2ccccc21`, in [1], the survival was 18.8 (inactive). Besides, the mean signal in assay [3] is 222 (inactive). In addition, the z-score in assay [4] was -0.51 (inactive) and -1.11 (inactive). In addition, the log fold change Tl+ flux in assay [5] was 0.078 (inactive); in assay [6], 0.0812 (active); in assay [7], 0.0925 (inactive); in assay [8], 0.0287 (inactive); in assay [9] it was -0.0142 (inactive); in [10] it was 0.119 (active). For the same compound, the log fold change Tl+ flux in assay [11] is 0.0609 (inactive); in [12], 0.0396 (inactive); in assay [13], -0.0225 (inactive).

For `CC(C)Oc1ccc2c(=O)c(-c3ccccc3)coc2c1`, the z-score in assay [2] was 0.0143 (inactive); in assay [4], -0.74 (inactive). Further, the mean signal in assay [3] is 191 (inactive). In addition, the log fold change Tl+ flux in [5] was -0.0734 (inactive); in assay [6] it was -0.052 (inactive); in [7], -0.0682 (inactive); in assay [8], -0.0126 (inactive); in assay [9], -0.0788 (inactive); in assay [10], -0.122 (active). Further, the log fold change Tl+ flux is -0.0975 (active) in assay [11], -0.0145 (inactive) in assay [12] and 0.013 (inactive) in assay [13].

`Cc1ccc(O)c([C@H](CCN(C(C)C)C(C)C)c2ccccc2)c1`: in assay [2], the z-score is -0.0447 (inactive). For the same compound, the mean signal in assay [3] is 219 (inactive). Besides, the log fold change Tl+ flux is 0.0975 (active) in assay [5]; 0.0454 (inactive) in [6]; 0.136 (active) in assay [7]; 0.0595 (inactive) in assay [8]; -0.0487 (inactive) in assay [9]; 0.03 (inactive) in [10]. The figures for the log fold change Tl+ flux in [11], in assay [12] and in assay [13] were 0.0798 (inactive), 0.0668 (inactive) and 0.0213 (inactive), respectively.

As for `C[C@H](CCC(=O)O)[C@H]1CC[C@H]2[C@@H]3C(=O)C[C@@H]4CC(=O)CC[C@]4(C)[C@H]3CC(=O)[C@]12C`, the z-score in assay [2] is -0.00555 (inactive). In addition, in [3], the mean signal was 247 (inactive). Further, the log fold change Tl+ flux in assay [5] was -0.0273 (inactive); in assay [6], 0.00244 (inactive); in [7], -0.0104 (inactive); in [8] it was -0.0617 (inactive); in assay [9], -0.000869 (inactive); in assay [10] it was -0.0193 (inactive). Besides, the log fold change Tl+ flux was -0.00319 (inactive) in [11], 0.0134 (inactive) in assay [12] and -0.0176 (inactive) in [13].

Take `C[C@]12CCC(=O)C=C1CC[C@@H]1[C@@H]2[C@@H](O)C[C@@]2(C)[C@H]1CC[C@]2(O)C(=O)COC(=O)CCC(=O)O`: the mean signal in assay [3] was 257 (inactive). Moreover, the z-score in [4] was -0.315 (inactive). For the same compound, the log fold change Tl+ flux in assay [5] is -0.0186 (inactive); in assay [6], 0.00491 (inactive); in [7], 0.0128 (inactive); in assay [8] it was 0.0102 (inactive); in assay [9] it was 0.0834 (inactive); in [10], 0.0319 (inactive). Moreover, the log fold change Tl+ flux in assay [11] is 0.0103 (inactive); in assay [12], -0.0484 (inactive); in [13], -0.0271 (inactive).

For `COc1ccc([C@@H]2Sc3ccccc3N(CCN(C)C)C(=O)[C@@H]2OC(C)=O)cc1`, the survival in assay [1] was 19.4 (inactive). Also, the mean signal in [3] was 243 (inactive). Further, the log fold change Tl+ flux in [5] was 0.0592 (inactive); in assay [6], -0.00376 (inactive); in assay [7], 0.0311 (inactive); in assay [8], 0.0123 (inactive); in assay [9], -0.0404 (inactive); in assay [10], 0.0836 (inactive). The log fold change Tl+ flux in [11] was 0.0243 (inactive); in [12], 0.104 (inactive); in [13] it was 0.0487 (inactive).

In the case of `C[C@]12CCC(=O)C=C1CC[C@@H]1[C@@H]2[C@@H](O)C[C@@]2(C)[C@H]1CC[C@]2(O)C(=O)CO`, the survival in assay [1] was 5.5 (inactive). Also, the mean signal in assay [3] is 278 (inactive). The z-score in assay [4] is 0.565 (inactive) and 0.385 (inactive) and -0.22 (inactive). In addition, the log fold change Tl+ flux in [5] was 0.0243 (inactive); in assay [6] it was 0.0274 (inactive); in assay [7], 0.00205 (inactive); in assay [8] it was -0.00874 (inactive); in [9], -0.0265 (inactive); in assay [10], -0.0128 (inactive). The log fold change Tl+ flux in assay [11] is 0.0134 (inactive); in assay [12], -0.0399 (inactive); in assay [13] it was 0.0266 (inactive).

For the compound `CC(COc1ccccc1)NC(C)C(O)c1ccc(O)cc1` (stereo not given), the survival in [1] is 10.8 (inactive). The mean signal in assay [3] was 247 (inactive). The z-score in assay [4] was 0.74 (inactive). Besides, the log fold change Tl+ flux in assay [5] was 0.0456 (inactive); in assay [6], 0.0627 (inactive); in assay [7], 0.0762 (inactive); in [8] it was -0.0341 (inactive); in assay [9], 0.0486 (inactive); in assay [10], 0.000959 (inactive). The log fold change Tl+ flux in assay [11] is 0.0577 (inactive); in [12], 0.0625 (inactive); in [13], 0.0192 (inactive).
